Assay outcomes: PubChem BioAssay, several laboratories
Rows were chosen to be rich in hits. Some 27% of all compounds tested hit in one or more screens of this group.
CYP2C9 inhib: inhibitors of human CYP2C9; CYP2C9 Supersomes, luciferin-H conversion, luminescence; actives 20% (n = 96,000); AID 777; inhibition, % at 5 µM; P11712;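 active = blocking of liver enzyme CYP2C9 beyond about 50% at 5 µM, limit read from the data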
Cav3 T inh: human Cav3.2 channel inhibition, primary screen | O95180 | Cav3.2-expressing cells, Fluo-4 calcium fluorescence FDSS; stronger effect = lower value | B-score at 10 µM | actives 4% (n = 100,000);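 active = single-dose well whose peak fluorescence ratio is a statistical outlier from its plate by either plate-standardised score or position-corrected B-score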
CYP2C9 activ: increases human cytochrome P450 2C9 activity | P11712 | recombinant CYP2C9, luciferin-H conversion, luminescence; stronger effect = higher value; factor 1 = untreated enzyme, 0 = blocked | activation factor at 5 µM | actives 1.4% (n = 96,000) | AID 1024;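 active = activation factor of 2 or more for CYP2C9 at a 5 µM dose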
CYP2C19 inh: blocks human cytochrome P450 2C19; actives 21% (n = 96,000); inhibition, % at 5 µM; P33261; CYP2C19 Supersomes, luciferin-H EGE luminescence, 30 min;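 active = CYP2C19 inhibition above a set limit at 5 µM in the primary screen, cut at about 50% in these data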
PTK2B oligo ant: antagonists of human Pyk2 oligomerization | Q14289 | Q293 cells, Pyk2 FERM NanoBiT luminescence; stronger effect = lower value | z-score (the deposit names both 25 µM and 10 µM) | actives 0.83% (n = 99,000);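 active = Z-score of -3 or lower, scaled per plate to the spread of control and sample wells; inactive = z-score above -3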;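 also: negative z-score means lost luminescence so less FERM oligomerization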
Target sequence (Q14289 whole entry, looked up): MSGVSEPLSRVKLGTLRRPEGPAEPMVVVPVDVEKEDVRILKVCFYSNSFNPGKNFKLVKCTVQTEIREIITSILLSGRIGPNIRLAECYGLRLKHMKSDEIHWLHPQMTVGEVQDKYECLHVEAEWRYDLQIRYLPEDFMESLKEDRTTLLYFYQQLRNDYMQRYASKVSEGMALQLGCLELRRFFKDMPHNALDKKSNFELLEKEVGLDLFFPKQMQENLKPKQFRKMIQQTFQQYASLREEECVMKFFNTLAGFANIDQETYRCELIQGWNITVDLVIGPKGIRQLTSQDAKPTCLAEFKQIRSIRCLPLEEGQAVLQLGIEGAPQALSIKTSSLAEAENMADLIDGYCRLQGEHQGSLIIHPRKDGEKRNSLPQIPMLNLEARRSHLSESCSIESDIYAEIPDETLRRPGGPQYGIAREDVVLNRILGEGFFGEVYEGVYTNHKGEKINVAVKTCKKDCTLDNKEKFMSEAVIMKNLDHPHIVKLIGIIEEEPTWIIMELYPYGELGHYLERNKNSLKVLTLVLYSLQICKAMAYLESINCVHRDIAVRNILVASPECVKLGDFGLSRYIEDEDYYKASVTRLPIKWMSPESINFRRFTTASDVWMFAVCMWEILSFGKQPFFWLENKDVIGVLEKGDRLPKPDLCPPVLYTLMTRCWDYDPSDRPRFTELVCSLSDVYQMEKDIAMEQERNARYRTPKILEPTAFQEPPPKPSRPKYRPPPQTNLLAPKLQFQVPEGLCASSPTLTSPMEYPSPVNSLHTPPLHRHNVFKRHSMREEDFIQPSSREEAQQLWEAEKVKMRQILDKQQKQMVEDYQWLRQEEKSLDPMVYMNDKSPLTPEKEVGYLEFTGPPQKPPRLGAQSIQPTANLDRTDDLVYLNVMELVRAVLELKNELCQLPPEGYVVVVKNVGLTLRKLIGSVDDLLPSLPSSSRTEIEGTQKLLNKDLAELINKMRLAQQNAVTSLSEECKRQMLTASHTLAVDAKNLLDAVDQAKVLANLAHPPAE
CYP2C19 act: increases human CYP2C19 enzyme activity; P33261; recombinant CYP2C19, luciferin-H EGE luminescence; stronger effect = higher value; 0 = fully inhibited enzyme, 1 = untreated enzyme; activation factor at 5 µM; 96,000 tested, under 10 active;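 active = activation factor of at least 2 at 5 µM in the primary screen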
Of the large screens only hits and unclear results are named; the others gave an inactive call.

CC(C)(C)c1nc(SCC(=O)Nc2nc3c(s2)CCCC3)c2ccccc2n1	none
O=C(OCn1nnc2ccccc2c1=O)C1COc2ccccc2O1 (centres undefined)	none
CCOC(=O)c1oc2ccccc2c1CSc1nnc(-c2ccco2)o1	CYP2C9 inhib 69
CC(=O)OCC(=O)NCC(=O)c1c[nH]c2ccccc12	none (no result: CYP2C9 inhib, CYP2C9 activ, CYP2C19 inh, PTK2B oligo ant, CYP2C19 act)
COc1ccc(NC(=O)CNc2cccc(C#N)c2)cc1Cl	none
Cc1ccc(-c2nnc(-c3ccc(NC(=O)c4ccco4)cc3)o2)cc1	CYP2C9 inhib 79, CYP2C19 inh 67
NC(=O)C1CCCN(C(=O)NC2CCCCC2)C1 (centres undefined)	none
O=C(Nn1c(-c2ccccc2)nc2ccccc2c1=O)C1CCC1	none
COCCCNC(=O)CC(NS(=O)(=O)c1ccc(C)cc1)c1ccco1 (centres undefined)	none (no result: Cav3 T inh)
Cc1ccccc1-c1nc2ccccc2c(=O)n1C1CCS(=O)(=O)C1 (centres undefined)	CYP2C19 inh 88.3
Cc1oc2c(c1C(=O)NC(Cc1c[nH]c3ccccc13)C(=O)O)CCCC2 (centres undefined)	CYP2C9 inhib 80
O=C(CCN1CCc2ccccc21)c1ccc2c(c1)OCCO2	CYP2C19 inh 84
CCCCCCCCS(=O)c1sc2nc3c(cc2c1N)CCCC3 (centres undefined)	Cav3 T inh -4.8 (no result: CYP2C9 inhib, CYP2C9 activ, CYP2C19 inh, CYP2C19 act)
c1ccc(-c2nnc(SCc3nc4ccccc4[nH]3)n2Cc2ccco2)cc1	CYP2C9 inhib 58.6
c1ccc(-c2nnc(CN3CCC4(CC3)OCCO4)o2)cc1	CYP2C19 inh 53
O=c1cc(-c2ccccc2Cl)oc2c(NS(=O)(=O)c3ccccc3OC(F)(F)F)ccc(O)c12	none (no result: CYP2C9 inhib, CYP2C9 activ, CYP2C19 inh, PTK2B oligo ant, CYP2C19 act)
Cc1ccc(N(c2ncnc(N)c2[N+](=O)[O-])C2CCCCC2)cc1	none
CCN(CC)C(=O)CN1C(=O)C2(OCC(C)(c3ccccc3)CO2)c2ccccc21 (centres undefined)	CYP2C9 inhib 77.4, CYP2C19 inh 86.0
CN(C)c1cccc(NC(=O)CCc2ccccc2)c1	CYP2C19 inh 95
Cc1cccc(C)c1NC(=O)COc1cccc(/C=N/NC(=O)C(=O)NCc2ccccc2)c1	none
Cc1ccc(-c2nnc(SCC#CCOC(=O)c3cccs3)o2)cc1	none
O=C(O)c1n[nH]c2c1CCCC2	CYP2C9 activ 2.1
CN(C)c1nccc(N(Cc2ccccc2)Cc2ccccc2)c1C#N	CYP2C9 inhib 65, Cav3 T inh -5.7
CCC(C)(C)NC(=O)C(c1ccco1)N(C(=O)c1csnn1)c1cccc(F)c1 (centres undefined)	none
O=C(NCC12CC3CC(CC(C3)C1)C2)c1nn2cccnc2c1Cl	none
Cc1c(NS(=O)(=O)c2ccc3[nH]c(=O)[nH]c3c2)c(=O)n(-c2ccccc2)n1C	none
O=C(/C=C\Nc1ccccn1)c1ccccc1	CYP2C19 inh 78.6
Cc1cc(N2CCCC2=O)c(N)cc1N	none
CCOC(=O)CSc1nc2cc(C(=O)NCc3ccco3)ccc2c(=O)n1-c1ccc(F)cc1	none
O=C(NCc1ccc2c(c1)OCO2)c1cccs1	CYP2C9 inhib 67, CYP2C19 inh 93
CC1(C)CC(=O)C2=C(C1)N(c1cccc(Cl)c1)C(=O)NC2(C(F)(F)F)C(F)(F)F	none (no result: CYP2C9 inhib, Cav3 T inh, CYP2C9 activ, CYP2C19 inh, CYP2C19 act)
COc1ccccc1CNC(=O)c1ccccc1NS(C)(=O)=O	CYP2C9 inhib 74.9
COc1ccc(C(c2nnnn2Cc2cccs2)N2CCN(c3ccc(F)cc3)CC2)cc1OC (centres undefined)	PTK2B oligo ant -3.3
CSc1nc(NCc2ccccc2)c2c3c(sc2n1)CN(C)CC3	none
O=C(c1ccc(Br)o1)N1CCN(c2ccccn2)CC1	CYP2C9 inhib 77.2, CYP2C19 inh 90.0
O=C(Nc1ccccc1C(=O)OCc1nnc(-c2ccccc2)o1)c1ccco1	CYP2C9 inhib 95, CYP2C19 inh 76
CCOc1ccc(NS(=O)(=O)c2ccc(NS(=O)(=O)c3ccc(SC)cc3)cc2)cc1	CYP2C9 inhib 87
O=C(Cc1ccccc1)N[C@@H](Cc1ccc(O)cc1)C(=O)O	none (no result: CYP2C9 inhib, CYP2C9 activ, CYP2C19 inh, PTK2B oligo ant, CYP2C19 act)
CCOC(=O)C1CCCN(c2nc3ccccc3nc2C(C#N)C(=O)NCc2ccccc2)C1 (centres undefined)	CYP2C9 inhib 62
Cc1cc(/C=C(\C#N)C(=O)NCC2CCCO2)c(C)n1-c1ccc(Cl)cc1 (centres undefined)	none
OCCN1CCN(CCOc2cccc(Cl)c2)CC1	none
COc1cc(S(=O)(=O)N2CCN(C(=O)c3ccccc3F)CC2)c(OC)cc1NC(C)=O	none
Cc1ccc2nc(-c3ccccn3)cc(C(=O)N3CCN(c4ncccn4)CC3)c2c1	CYP2C9 inhib 54
CCn1c(Cc2ccccc2)nnc1SCC(=O)Nc1nnc(-c2ccccc2)s1	none
Cc1ccc(N2C(=O)SC(N(CC(=O)O)c3cccc(C)c3)C2=O)cc1 (centres undefined)	none
C#CCNC(=O)C1=C[C@@H](c2ccc3c(c2)OCO3)C[C@@H](OCCCCO)O1	none (no result: CYP2C9 inhib, CYP2C9 activ, CYP2C19 inh, PTK2B oligo ant, CYP2C19 act)
CCOC(=O)/N=C(/NC(=O)Nc1ccc(C(=O)OCC)cc1)OC	none
CCN(CC)CCCN1C(=O)C(=O)/C(=C(/O)c2ccc(OC)c(Cl)c2)C1c1ccco1 (centres undefined)	none (no result: Cav3 T inh, PTK2B oligo ant)
O=C1C=C(c2cccc(O)c2)CCC1	none (no result: CYP2C9 inhib, CYP2C9 activ, CYP2C19 inh, PTK2B oligo ant, CYP2C19 act)
CC(C)COC(=O)c1cc(=O)[nH]c2ccccc12	none
CC(C)CC(=O)Nc1ccc(S(=O)(=O)NCc2ccco2)cc1	none
Cc1ccc(NCc2nnc3n2CCCCC3)cc1	CYP2C19 inh 75
O=C(CSc1nnnn1-c1ccccc1)CC(=O)Nc1ccc(Cl)cc1	CYP2C9 activ 2.4 (no result: Cav3 T inh)
C#CCOCCOCCOCCNc1nc(N2CCOCC2)nc(N2CCN(C(=O)Cn3cc(CC(C)O)nn3)CC2)n1 (centres undefined)	none (no result: CYP2C9 inhib, CYP2C9 activ, CYP2C19 inh, PTK2B oligo ant, CYP2C19 act)
O=C1/C(=C/c2ccccc2)CSc2sccc21	CYP2C19 inh 54.8
Cc1[nH]c2ccccc2c1C(=O)CN1CCSCC1	CYP2C19 inh 77.1
Cc1nc2ccc(NC(=O)Cc3cccs3)cc2s1	CYP2C9 inhib 65, CYP2C19 inh 59
CCC(Sc1nc2ccccc2s1)C(=O)Nc1nnc(C)s1 (centres undefined)	CYP2C9 inhib 67.2
O=C(NC12CC3CC(CC(C3)C1)C2)N1CCC(O)CC1	none (no result: Cav3 T inh)
CCn1c(SCC(=O)Nc2ccc(S(N)(=O)=O)cc2)nnc1-c1cccc(OC)c1	none
Nc1nc(SCc2ccccc2Cl)ns1	none (no result: CYP2C9 inhib, CYP2C9 activ, CYP2C19 inh, CYP2C19 act)
